Our source for the Potency values is PubChem BioAssay (NCATS).

SMILES strings stand for the structures. Results filed as inconclusive are left out. Where a call stands in place of a potency, no number is given. The source made the active and inactive calls. The call rests on the fitted dose curve; in most records, active means well fitted cell-killing curve with a large enough effect; inconclusive means small, poorly fitted or top-dose-only effect, or effect the other way; inactive means no such curve, though single readings can be large or run the other way.
Potency means the concentration at half of the fitted maximal effect.

The test is described as follows: Quantitative High-Throughput drug screen in 47 multiple myeloma cell lines against the NCATS MIPE library collection: ARP1_JJKsccF8 cell viability assay (AID 1918928; further: nearly all actives have a fitted effect of over 40% in size). To be noted: ARP1 myeloma cells viability, CellTiter-Glo ATP, 48 h; series mostly up to 45.8 µM. The source says:
PI: Beverly A. Mock Ph.D.
Laboratory of Cancer Biology and Genetics,
Center for Cancer Research, National Cancer Institute,
National Institute of Health, Bethesda, Maryland
Drug resistance and disease progression are common in multiple myeloma (MM) patients, underscoring the need for new therapeutic combinations. […] We hypothesized that effective combinations would reduce MYC expression and enhance p16 activity. […] These preclinical data identify potentially useful drug combinations for evaluation in drug-resistant MM and reveal potential mechanisms of combined drug sensitivity.
Described herein is the primary MIPE qHTS used to cherrypick compounds. Validated compounds were then further tested for potential synergistic activiy.
[1] Peat TJ, Gaikwad SM, Dubois W, Gyabaah-Kessie N, Zhang S, Gorjifard S, Phyo Z, Andres M, Hughitt VK, Simpson RM, Miller MA, Girvin AT, Taylor A, Williams D, D'Antonio N, Zhang Y, Rajagopalan A, Flietner E, Wilson K, Zhang X, Shinn P, Klumpp-Thomas C, McKnight C, Itkin Z, Chen L, Kazandijian D, Zhang J, Michalowski AM, Simmons JK, Keats J, Thomas CJ, Mock BA. Drug combinations identified by high-throughput screening promote cell cycle transition and upregulate Smad pathways in myeloma. Cancer Lett. 2023 Aug 1;568:216284. doi: 10.1016/j.canlet.2023.216284. Epub 2023 Jun 24. PMID: 37356470; PMCID: PMC10408729.
SEQUENCE No. (e.g., 1, 2, 3, etc.); […] (e.g., Cells, Incubation, Reagent, etc.); VALUE and DESCRIPTION.
1; Cells; 5 uL; white, solid bottom 1536-well Greiner assay plate.
2; Compounds; 23 nL; Kalypsis pin tool (Wako USA) equipped with a 1536-well pin head to transfer to the assay plates.
3; Incubation; 48 hours; 37C incubation.
4; Reagent;5uL; CellTiter Glo (Promega).
5; Detector; 425V; Luminescence; Viewlux PerkinElmer.
NOTES (numbers refer to Sequence numbers above)
1. The cell-based screening methods employed in this study were like those previously published. Briefly, the corresponding myeloma cell lines were screened in 1,536-well plates with 500 cells, 5-uL per well for inhibition of cell viability (assessed by measuring ATP levels with CellTiterGlo).
2. NCATS MIPE 4.0 library of approved and investigational drugs were added using the Kalypsis pin tool. Wells treated with DMSO only for 100% viability and media only cells for 0% viability were used as controls.
3. The assay plates were covered and incubated for 48 hours in a 37C, 5% CO2 incubator with controlled humidity.
4. After 48 hours, CellTilter-GloTM luminescent substrate mix (Promega) reagent was added to the assay plate and plates we incubated for 5 min at room temperature.
5. Signal was measured as median relative luminescence units on a ViewLux (PerkinElmer) multiplate reader.
[1] Heske CM, Davis MI, Baumgart JT, Wilson K, Gormally MV, Chen L, Zhang X, Ceribelli M, Duveau DY, Guha R, Ferrer M, Arnaldez FI, Ji J, Tran HL, Zhang Y, Mendoza A, Helman LJ, Thomas CJ. Matrix Screen Identifies Synergistic Combination of PARP Inhibitors and Nicotinamide Phosphoribosyltransferase (NAMPT) Inhibitors in Ewing Sarcoma. Clin Cancer Res. 2017 Dec 1;23(23):7301-7311. doi: 10.1158/1078-0432.CCR-17-1121. Epub 2017 Sep 12. PMID: 28899971; PMCID: PMC6636827.
In the case of `Oc1ccc(C2=Cc3ccc(O)cc3OC2)cc1`, the Potency was 4.18 µM (active).
For the molecule `O=C(NC1CCOCC1)c1ccc(-c2cc(-c3cn[nH]c3-c3ccccn3)ccn2)cc1`, the Potency entry was “inactive”.
As for `Cc1c(O)cccc1C(=O)N[C@@H](CSc1ccccc1)[C@H](O)CN1C[C@H]2CCCC[C@@H]2C[C@@H]1C(=O)NC(C)(C)C`, the figure is 23.5 µM (active); as for `N#CC1(c2ccc(NC(=O)c3cccnc3NCc3ccncc3)cc2)CCCC1`, “inactive”.
With `O=C(Nc1cc(Cl)cc2c1[nH]c1cnccc12)c1cccnc1`, the Potency is 13.2 µM (active).
As for `CS(=O)(=O)N(Cc1ccco1)CC(O)Cn1c2ccccc2c2ccccc21` (stereo not given), the entry is “inactive”; as for `NC(CO)(CO)CCc1ccc(Sc2cccc(OCc3ccccc3)c2)cc1Cl`, 23.5 µM (active); as for `COc1cc2nc(-c3ccc(N4CCN(C)CC4)cc3)nc(NCCN3CCOCC3)c2cc1OC`, 0.059 µM (active).
Then `CCC(CC)[C@H](NC(C)=O)[C@@H]1[C@H](O)[C@@H](C(=O)O)C[C@@H]1N=C(N)N`, with “inactive”; and `O=C(O)CCC1CCC(c2cc(F)ccc2F)(S(=O)(=O)c2ccc(Cl)cc2)CC1` (stereo not given), with “inactive”.
As for `CC(C)(C)OC(=O)N[C@H]1CCCCCC=C[C@@H]2C[C@@]2(C(=O)NS(=O)(=O)C2CC2)NC(=O)[C@@H]2C[C@@H](OC(=O)N3Cc4cccc(F)c4C3)CN2C1=O`, the entry is “inactive”; as for `COc1ccc(-c2coc3cc(O)ccc3c2=O)cc1`, “inactive”; as for `CC[C@@H]1C=C(C)C[C@H](C)C[C@H](OC)[C@H]2O[C@@](O)(C(=O)C(=O)N3CCCC[C@@H]3C(=O)O[C@H](C(C)=C[C@@H]3CC[C@H](Cl)[C@H](OC)C3)[C@H](C)[C@@H](O)CC1=O)[C@H](C)C[C@H]2OC`, 13.2 µM (active).
`Nc1ncnc2c1ncn2[C@@H]1O[C@H](CO)C[C@@H]1O`: the Potency entry is “inactive”.
On to `CON=C(C(=O)N[C@@H]1C(=O)N2C(C(=O)OCOC(=O)C(C)(C)C)=C(C=Cc3scnc3C)CS[C@H]12)c1csc(N)n1`, for which the Potency entry was “inactive”.
As for `O=c1cc(CN2CCOCC2)occ1OCCCCCSc1ccnc2cc(C(F)(F)F)ccc12`, the figure is 20.9 µM (active).
Turning to `O=C1C(Cl)=C(NCCN2CCOCC2)C(=O)c2ncccc21`, the Potency was 4.69 µM (active).
Then `Nc1ncnc2ccccc12`, with “inactive”; and `CN(C)c1cc(NC(=O)CNC(C)(C)C)c(O)c2c1C[C@@H]1C[C@H]3[C@H](N(C)C)C(=O)C(C(N)=O)=C(O)[C@@]3(O)C(=O)C1=C2O`, with “inactive”; and `COc1ccc(-c2coc3cc(O)cc(O)c3c2=O)cc1`, with “inactive”.
Consider `CO[C@H]1C(=O)[C@]2(C)[C@@H](OC)C[C@H]3OC[C@@]3(OC(C)=O)[C@H]2[C@H](OC(=O)c2ccccc2)[C@]2(O)C[C@H](OC(=O)[C@H](O)[C@@H](NC(=O)OC(C)(C)C)c3ccccc3)C(C)=C1C2(C)C`, for which the Potency result is “inactive”.
For the molecule `CC(C)(C)COc1ccc(-n2cc(C(=O)O)cn2)cc1C#N`, the Potency result is “inactive”.
As to `CN(C)Cc1cccc(N=C(c2ccccc2)c2c(O)[nH]c3cc(C(=O)N(C)C)ccc23)c1`, the Potency entry is “inactive”.
As to `COCCOC(=O)C1=C(C)NC2=C(C(=O)CC(c3ccccc3OC)C2)C1c1cccc(O)c1` (stereo not given), the Potency is 10.5 µM (active).
As for `CN(C)C1CCN(C(=O)c2ccc(NC(=O)Nc3nc(N4CCOCC4)nc(N4CCOCC4)n3)cc2)CC1`, the figure is 0.0166 µM (active); as for `Cc1nc(N)sc1-c1ccnc(Nc2ccc(N3CCOCC3)cc2)n1`, 8.33 µM (active).
As for `CC(=O)Oc1cc2c(s1)CCN(C(C(=O)C1CC1)c1ccccc1F)C2` (stereo not given), the figure is 1.32 µM (active); as for `CC[C@H]1OC(=O)[C@H](C)[C@@H](O[C@H]2C[C@@](C)(OC)[C@@H](O)[C@H](C)O2)[C@H](C)[C@@H](O[C@@H]2O[C@H](C)C[C@H](N(C)C)[C@@H]2O)[C@](C)(O)C[C@@H](C)CN(C)[C@H](C)[C@@H](O)[C@]1(C)O`, “inactive”; as for `O=c1cc(-c2ccc(O)cc2)oc2cc(O)cc(O)c12`, 20.9 µM (active).
`c1cc(-c2sc(-c3ccncc3)c(-c3ccncc3)c2-c2ccncc2)ccn1`: the Potency entry is “inactive”.
As for `CN1C[C@H]2c3ccccc3Oc3ccc(Cl)cc3[C@@H]2C1`, the Potency entry was “inactive”.
Consider `NS(=O)(=O)c1cccc2c1C(=O)c1cccc(O)c1C2=O`, for which the Potency was 0.332 µM (active).
Turning to `O=C1C[C@@H](c2ccc(O)cc2)Oc2cc(O)cc(O)c21`, the Potency entry is “inactive”.
As for `COC[C@@H](c1ccc(C(F)(F)F)cc1)N1CCN(C2(C)CCN(C(=O)c3c(C)ncnc3C)CC2)C[C@H]1C`, the entry is “inactive”; as for `C[C@H](NC(=O)C(=O)Nc1ccccc1C(C)(C)C)C(=O)N[C@@H](CC(=O)O)C(=O)COc1c(F)c(F)cc(F)c1F`, 14.8 µM (active); as for `c1ccc2c(Cc3c[nH]c4ccccc34)c[nH]c2c1`, 20.9 µM (active).
As for `Oc1ccc(C2CCN(c3ccnc4ccccc34)CC2)cc1O`, the Potency was 23.5 µM (active).
For `O=C(NCc1ccccc1)c1csc(Nc2ccncn2)n1`, the Potency is 23.5 µM (active).
As for `O=C(O)c1ccccc1C(=O)Nc1ccc(-c2ccccc2)cc1`, the entry is “inactive”; as for `CN(C)CCC=C1c2ccccc2COc2ccc(CC(=O)O)cc21`, “inactive”.
